{
  "source": "PubChem BioAssay AID1347418",
  "about": "(Sanford-Burnham Center for Chemical Genomics, 2020)",
  "note": "Hit rate of the full screen: of about 1,300 compounds, about 750 (58%) were called active. The list shows a part of the results. A number with no mark means an inactive call.",
  "data": [
    {"target": "Sulfhydryl oxidase 1 (Homo sapiens) (UniProt O00391)", "sequence (O00391 whole entry, looked up)": "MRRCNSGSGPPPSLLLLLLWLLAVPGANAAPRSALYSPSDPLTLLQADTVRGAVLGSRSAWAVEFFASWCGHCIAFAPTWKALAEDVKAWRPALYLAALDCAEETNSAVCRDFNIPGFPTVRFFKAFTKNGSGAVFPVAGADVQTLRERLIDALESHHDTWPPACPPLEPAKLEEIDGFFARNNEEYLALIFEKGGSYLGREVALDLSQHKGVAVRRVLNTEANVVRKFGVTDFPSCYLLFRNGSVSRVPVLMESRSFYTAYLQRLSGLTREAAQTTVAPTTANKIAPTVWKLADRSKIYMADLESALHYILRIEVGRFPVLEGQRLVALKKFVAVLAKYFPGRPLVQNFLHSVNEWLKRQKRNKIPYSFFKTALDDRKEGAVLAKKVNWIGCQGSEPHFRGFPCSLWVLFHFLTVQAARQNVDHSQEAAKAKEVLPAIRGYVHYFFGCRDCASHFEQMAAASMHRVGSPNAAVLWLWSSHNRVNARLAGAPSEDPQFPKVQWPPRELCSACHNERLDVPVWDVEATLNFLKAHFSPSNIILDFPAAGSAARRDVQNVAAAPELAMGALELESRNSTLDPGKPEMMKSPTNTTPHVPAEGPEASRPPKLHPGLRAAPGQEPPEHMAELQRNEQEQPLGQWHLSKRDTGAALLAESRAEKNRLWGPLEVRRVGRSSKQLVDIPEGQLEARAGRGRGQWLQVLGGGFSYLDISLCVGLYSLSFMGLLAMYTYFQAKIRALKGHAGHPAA", "assay": "inhibition of human sulfhydryl oxidase QSOX1 – biochemical, ROS-Glo H2O2 luminescence, HTS, primary screen (AID 1347418)", "details": "recombinant QSOX1, ROS-Glo H2O2 luminescence; at 12.5 µM; active compounds read high; active = any value above zero", "values": [
      {"smiles": "Cc1ccc(S(=O)(=O)/C=C/C#N)cc1", "inhibition": "0.7% (active)"},
      {"smiles": "Cc1cccc(C)c1OCC(N)C(C)C", "note": "(stereo not drawn)", "inhibition": "4.5% (active)"},
      {"smiles": "O=C(O)c1ccccc1Nc1ccccc1", "inhibition": "42.7% (active)"},
      {"smiles": "COc1cc2c(c(OC)c1OC)-c1ccc(OC)c(=O)cc1[C@@H](NC(C)=O)CC2", "inhibition": "1.3% (active)"},
      {"smiles": "NC(=O)CC[C@H](N)C(=O)O", "inhibition": "2.8% (active)"},
      {"smiles": "COc1cc(NS(C)(=O)=O)ccc1Nc1c2ccccc2nc2ccccc12", "inhibition": "42.7% (active)"},
      {"smiles": "OC1(c2ccc(Cl)cc2)CCN(Cc2c[nH]c3ccccc23)CC1", "inhibition": "-1.5%"},
      {"smiles": "COC(=O)C1=C(C)NC(C)=C([N+](=O)[O-])C1c1ccccc1C(F)(F)F", "note": "(stereo not drawn)", "inhibition": "-3.4%"},
      {"smiles": "O=c1c(-c2ccc(O)cc2)coc2cc(O)ccc12", "inhibition": "7.6% (active)"},
      {"smiles": "OCc1cc(C(O)CNCCCCCCOCCCCc2ccccc2)ccc1O", "note": "(stereo not drawn)", "inhibition": "12.5% (active)"},
      {"smiles": "COc1cc(C(O)CO)ccc1OS(=O)(=O)O", "note": "(stereo not drawn)", "inhibition": "0.6% (active)"},
      {"smiles": "Cc1ccc2nc(CN(CCN(Cc3nc4ccc(C)cc4[nH]3)Cc3nc4ccc(C)cc4[nH]3)Cc3nc4ccc(C)cc4[nH]3)[nH]c2c1", "inhibition": "-0.7%"},
      {"smiles": "Cc1nnc(SCC2=C(C(=O)O)N3C(=O)[C@@H](NC(=O)Cn4cnnn4)[C@H]3SC2)s1", "inhibition": "-3.9%"},
      {"smiles": "COC1(C2=NCCN2)COc2ccccc2O1", "note": "(stereo not drawn)", "inhibition": "3.2% (active)"},
      {"smiles": "COc1cc(SC)ccc1C(=O)N1CCC(Cc2ccccc2)CC1", "inhibition": "1.4% (active)"},
      {"smiles": "CN(C)c1nc(N)c(C(=O)N=C(N)N)nc1Cl", "inhibition": "0.7% (active)"},
      {"smiles": "COC(=O)c1c(C)[nH]c(C)c1C(=O)c1ccccc1Cc1ccccc1", "inhibition": "1.9% (active)"},
      {"smiles": "NCCCC(N)(C(=O)O)C(F)F", "note": "(stereo not drawn)", "inhibition": "-2.3%"},
      {"smiles": "CC(=O)N[C@H](C(=O)O)C(C)(C)SN=O", "inhibition": "-3.3%"},
      {"smiles": "NC1=NCC2c3ccccc3Cc3ccccc3N12", "note": "(stereo not drawn)", "inhibition": "1.4% (active)"},
      {"smiles": "OCCN1CCN(CCCN2c3ccccc3Sc3ccc(C(F)(F)F)cc32)CC1", "inhibition": "43.6% (active)"},
      {"smiles": "CC(C)C(=O)c1c(C(C)C)nn2ccccc12", "inhibition": "-4.2%"},
      {"smiles": "O=S(=O)(c1cccc2c(Cl)cccc12)N1CCCNCC1", "inhibition": "0.5% (active)"},
      {"smiles": "N=S(=O)([O-])Cc1noc2c1C=C[C+]=C2", "inhibition": "-4.8%"},
      {"smiles": "CC(C)(Oc1ccc(CCNC(=O)c2ccc(Cl)cc2)cc1)C(=O)O", "inhibition": "-3.3%"},
      {"smiles": "NC(CO)C(=O)NNCc1ccc(O)c(O)c1O", "note": "(stereo not drawn)", "inhibition": "25.6% (active)"},
      {"smiles": "COc1cc2nc(N(C)CCCNC(=O)C3CCCO3)nc(N)c2cc1OC", "note": "(stereo not drawn)", "inhibition": "1.1% (active)"},
      {"smiles": "Nc1nc2[nH]c(=O)cnc2c(=O)[nH]1", "inhibition": "2.6% (active)"},
      {"smiles": "Nc1nc(O)c2nc(Br)n(C3OC4COP(=O)(O)O[C@@H]4C3O)c2n1", "note": "(stereo partly drawn)", "inhibition": "-4.7%"},
      {"smiles": "CCCCc1oc2ccccc2c1C(=O)c1cc(I)c(OCCN(CC)CC)c(I)c1", "inhibition": "-1%"},
      {"smiles": "Fc1ccc(C(OCCCc2cnc[nH]2)c2ccc(F)cc2)cc1", "inhibition": "4.3% (active)"},
      {"smiles": "CC1CN(S(=O)(=O)c2cccc3cnccc23)CCN1", "note": "(stereo not drawn)", "inhibition": "3% (active)"},
      {"smiles": "O=C1Cc2c([nH]c3ccc(Br)cc23)-c2ccccc2N1", "inhibition": "-0.3%"},
      {"smiles": "CC(CN1c2ccccc2Sc2ccccc21)N(C)C", "note": "(stereo not drawn)", "inhibition": "43.7% (active)"},
      {"smiles": "OC[C@H]1O[C@H](n2cnc3c(N[C@H]4CCC[C@@H]4O)ncnc32)[C@H](O)[C@@H]1O", "inhibition": "-1.9%"},
      {"smiles": "COC(=O)C1=C(C)NC(C)=C(C(=O)OCCN(C)Cc2ccccc2)C1c1cccc([N+](=O)[O-])c1", "note": "(stereo not drawn)", "inhibition": "-1.6%"},
      {"smiles": "OCC1O[C@H]([S-])[C@@H](O)C(O)[C@@H]1O.[Au+]", "note": "(stereo partly drawn)", "inhibition": "2.4% (active)"},
      {"smiles": "N[C@H](C(=O)O)[C@H]1C[C@@H]1C(=O)O", "inhibition": "0.2% (active)"},
      {"smiles": "CCc1c(C(=O)NCCc2ccc(N3CCCCC3)cc2)[nH]c2ccc(Cl)cc12", "inhibition": "1.2% (active)"},
      {"smiles": "C[C@H](NC(=O)/C(C#N)=C/c1ccc(O)c(O)c1)c1ccccc1", "inhibition": "24.4% (active)"},
      {"smiles": "CN(C)C(=O)/N=N/C(=O)N(C)C", "inhibition": "8.2% (active)"},
      {"smiles": "CCOC(=O)c1cnc2c(cnn2CC)c1NN=C(C)C", "inhibition": "0.7% (active)"},
      {"smiles": "COc1ccccc1N1CCN(CC(O)COc2cccc3ccccc23)CC1", "note": "(stereo not drawn)", "inhibition": "8.9% (active)"},
      {"smiles": "CC(C)(C)NCC(O)COc1nsnc1N1CCOCC1", "note": "(stereo not drawn)", "inhibition": "3.3% (active)"},
      {"smiles": "CNCCNS(=O)(=O)c1cccc2cnccc12", "inhibition": "-3%"},
      {"smiles": "CN/C(=C\\[N+](=O)[O-])NCCSCc1ccc(CN(C)C)o1", "inhibition": "-12.3%"},
      {"smiles": "O=C(O)C1=CCCNC1", "inhibition": "-2.5%"},
      {"smiles": "CC(=O)NCCc1c[nH]c2ccc(O)cc12", "inhibition": "27.5% (active)"},
      {"smiles": "NC(N)=NCCC[C@H](N)C(=O)O", "inhibition": "6% (active)"},
      {"smiles": "O=c1[nH]c2ccccc2c2ccccc12", "inhibition": "-9.8%"},
      {"smiles": "NCCNS(=O)(=O)c1cccc2c(Cl)cccc12", "inhibition": "0.1% (active)"},
      {"smiles": "CCCc1c(-c2ccc(O)cc2)nn(-c2ccc(O)cc2)c1-c1ccc(O)cc1", "inhibition": "17.5% (active)"},
      {"smiles": "O=C(Nc1ccncc1)c1cc([N+](=O)[O-])ccc1Cl", "inhibition": "-4.2%"},
      {"smiles": "CCO/C([O-])=N/c1c[n+](N2CCOCC2)no1", "inhibition": "-1.5%"},
      {"smiles": "Clc1ccc(Cn2c(CN3CCCC3)nc3ccccc32)cc1", "inhibition": "-0.7%"},
      {"smiles": "NC(=O)c1cnccn1", "inhibition": "0.9% (active)"},
      {"smiles": "Nc1cc(=O)[nH]c(N)n1", "inhibition": "2% (active)"},
      {"smiles": "COc1ccc2c(c1OC)C(=O)O[C@@H]2[C@H]1c2c(cc3c(c2OC)OCO3)CCN1C", "inhibition": "-4.2%"},
      {"smiles": "CC(C)(C)c1ccc(C(O)CCCN2CCC(C(O)(c3ccccc3)c3ccccc3)CC2)cc1", "note": "(stereo not drawn)", "inhibition": "-4%"},
      {"smiles": "c1ccc(C(NCc2cccnc2)(c2ccccc2)c2ccccc2)cc1", "inhibition": "-3.5%"},
      {"smiles": "O=C(O)c1cccnc1Nc1cccc(C(F)(F)F)c1", "inhibition": "3.2% (active)"},
      {"smiles": "Cn1ccnc1", "inhibition": "-4.4%"},
      {"smiles": "Cc1ccc(Cl)c(Nc2ccccc2C(=O)O)c1Cl", "inhibition": "6.2% (active)"},
      {"smiles": "Cc1cnc(NC(=O)C2=C(O)c3ccccc3S(=O)(=O)N2C)s1", "inhibition": "5.4% (active)"},
      {"smiles": "Nc1nc(OCc2ccccc2)c2[nH]cnc2n1", "inhibition": "2% (active)"},
      {"smiles": "Cc1cc(C(C)(C)C)cc(C)c1CC1=NCCN1", "inhibition": "3.9% (active)"},
      {"smiles": "CC1=NS(=O)(=O)c2cc(Cl)ccc2N1", "inhibition": "-1.4%"},
      {"smiles": "CCCCS(=N)(=O)CC[C@H](N)C(=O)O", "note": "(stereo partly drawn)", "inhibition": "2.8% (active)"},
      {"smiles": "CCC1(O)CC2CN(CCc3c([nH]c4ccccc34)[C@@](C(=O)OC)(c3cc4c(cc3OC)N(C)C3[C@]45CCN4CC=C[C@@](CC)([C@@H](OC(C)=O)[C@]3(O)C(=O)OC)[C@H]45)C2)C1", "note": "(stereo partly drawn)", "inhibition": "6.7% (active)"},
      {"smiles": "O=Nc1ccc2oc(=O)ccc2c1", "inhibition": "16.8% (active)"},
      {"smiles": "NCCCNCCSP(=O)(O)O", "inhibition": "1.1% (active)"},
      {"smiles": "Cc1cccc(C)c1OCC(C)N", "note": "(stereo not drawn)", "inhibition": "-0.4%"},
      {"smiles": "Cn1cc(C2=C(c3ccc(Cl)cc3Cl)C(=O)NC2=O)c2ccccc21", "inhibition": "-1.7%"}
    ]}
  ]
}
